Where a name gives a salt, the structure may show the parent alone. ± gives the standard deviation of the averaged measurements.
System: iBMDM (immortalised mouse bone-marrow-derived macrophages), LPS-stimulated
Assay: mitochondrial superoxide (MitoSOX fluorescence) fold increase over unstimulated control; higher = more LPS-induced mitochondrial ROS (less inhibition)
Details: inhibitor concentration: 500 nM, LPS: 100 ng/ml
Summary of the method: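 Immortalised mouse bone-marrow-derived macrophages were seeded in triplicate in black 96-well plates and moved to phenol-red-free 1% FCS/DMEM for 20 h. They were pretreated 30 min with kinase inhibitors (500 nM), loaded with 1 μM MitoSox for 10 min, then given LPS (100 ng/ml). Fluorescence (excitation/emission 510/580 nm, ClarioStar plate reader) was read every 60 min for 4 h. Mitochondrial superoxide is fold induction over untreated control macrophages, averaged over three replicates.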

SMILES	mitochondrial superoxide (time after LPS: 1 h)	mitochondrial superoxide (time after LPS: 2 h)	mitochondrial superoxide (time after LPS: 4 h)
COc1ccc(-c2cc3c(C)nc(N)nc3n([C@H]3CC[C@H](OCCO)CC3)c2=O)cn1	1.37 ± 0.058	1.53 ± 0.056	1.74 ± 0.049
CC(=O)Nc1cccc(-n2c(=O)n(C3CC3)c(=O)c3c(Nc4ccc(I)cc4F)n(C)c(=O)c(C)c32)c1	1.34 ± 0.11	1.44 ± 0.066	1.62 ± 0.083
C[C@@H](N)[C@H]1CC[C@H](C(=O)Nc2ccncc2)CC1	1.56 ± 0.061	1.67 ± 0.11	1.71 ± 0.065
CN1CCN(c2cccc(Nc3nc4c(-c5ccc(S(C)(=O)=O)cc5)cccn4n3)c2)CC1	1.28 ± 0.037	1.45 ± 0.058	1.65 ± 0.051
CNC(=O)c1ccccc1Nc1nc(Nc2ccc(N3CCOCC3)cc2OC)ncc1Cl	1.12 ± 0.084	1.11 ± 0.056	1.23 ± 0.081
Cc1ccc(F)c(NC(=O)Nc2ccc(-c3cccc4[nH]nc(N)c34)cc2)c1 [Linifanib (ABT-869)]	1.66 ± 0.077	1.72 ± 0.074	1.83 ± 0.067
CN1CC[C@H](c2c(O)cc(O)c3c(=O)cc(-c4ccccc4Cl)oc23)[C@H](O)C1 [Flavopiridol HCl]	1.31 ± 0.077	1.48 ± 0.088	1.71 ± 0.06
CC(C)(C#N)c1ccc(N2C(=O)OCc3cnc4ccc(-c5cnc6ccccc6c5)cc4c32)cc1	1.4 ± 0.039	1.48 ± 0.056	1.676 ± 0.013
N#Cc1ccc2[nH]c(O)c(-c3ccc(CN4CCOCC4)cn3)c2c1	1.08 ± 0.043	1.24 ± 0.097	1.38 ± 0.045
Cn1c(=O)n(-c2ccc(C(C)(C)C#N)cc2)c2c3cc(-c4cnc5ccccc5c4)ccc3ncc21 [BEZ235 (NVP-BEZ235, Dactolisib)]	1.47 ± 0.087	1.47 ± 0.084	1.61 ± 0.076
O=c1c(-c2ccc(O)cc2)coc2cc(O)cc(O)c12 [Genistein]	1.22 ± 0.079	1.29 ± 0.058	1.36 ± 0.15
COc1ccc2c(c1)c(C1=C(c3c[nH]c4ccccc34)C(=O)NC1=O)cn2CCCN(C)C	1.23 ± 0.056	1.27 ± 0.043	1.36 ± 0.042
O=S(=O)(c1cccc2cnccc12)N1CCCNCC1 [Fasudil (HA-1077) HCl]	1.03 ± 0.023	1.12 ± 0.041	1.31 ± 0.029
COc1cc2ncnc(Nc3ccc(F)c(Cl)c3)c2cc1NC(=O)/C=C/CN1CCCCC1	1.22 ± 0.031	1.48 ± 0.045	1.57 ± 0.069
COc1cc2nccc(Oc3ccc(NC(=O)NC4CC4)c(Cl)c3)c2cc1C(N)=O [Lenvatinib (E7080)]	1.45 ± 0.042	1.71 ± 0.053	1.73 ± 0.15
COc1ccc(Cl)cc1NC(=O)Nc1cc(C)nc2ccccc12	1.42 ± 0.05	1.55 ± 0.055	1.652 ± 0.011
CC(C)n1nc(-c2ccc3oc(N)nc3c2)c2c(N)ncnc21	1.34 ± 0.018	1.57 ± 0.055	1.78 ± 0.051
CCn1c(N)c(C(=O)NC)c(=O)c2ccc(C#CC(C)(O)COC)nc21 (centres undefined)	1.11 ± 0.027	1.22 ± 0.042	1.33 ± 0.051
Cc1cnc(-c2cnc(NCCNc3ccc(C#N)cn3)nc2-c2ccc(Cl)cc2Cl)[nH]1	1.14 ± 0.048	1.09 ± 0.041	1.25 ± 0.027
COC(=O)c1ccc2c(C(=Nc3ccc(N(C)C(=O)CN4CCN(C)CC4)cc3)c3ccccc3)c(O)[nH]c2c1 [Nintedanib (BIBF 1120)]	1.43 ± 0.015	1.5 ± 0.056	1.72 ± 0.037
NC(=O)c1cnc(N[C@@H]2CCCC[C@@H]2N)nc1Nc1cccc(-n2nccn2)c1	1.38 ± 0.058	1.57 ± 0.08	1.71 ± 0.11
CCCS(=O)(=O)Nc1ccc(F)c(C(=O)c2c[nH]c3ncc(-c4ccc(Cl)cc4)cc23)c1F [Vemurafenib (PLX4032, RG7204)]	1.159 ± 0.0019	1.16 ± 0.015	1.17 ± 0.029
COc1cc(Nc2c(C#N)cnc3cc(OCCCN4CCN(C)CC4)c(OC)cc23)c(Cl)cc1Cl [Bosutinib (SKI-606)]	1.58 ± 0.017	1.66 ± 0.056	1.81 ± 0.04
COc1ccc(-c2ccc3c(N4CCOCC4)nc(N4C[C@@H](C)O[C@@H](C)C4)nc3n2)cc1CO	1.29 ± 0.041	1.24 ± 0.037	1.32 ± 0.068
CN(C)c1ccc(-c2nc3ncc(Cl)c(N4CCN(CC(=O)Nc5nccs5)CC4)c3[nH]2)cc1	1.21 ± 0.037	1.278 ± 0.0079	1.35 ± 0.039
C=CCc1ccc(O)c(-c2ccc(O)c(CC=C)c2)c1 [Honokiol]	1.24 ± 0.031	1.31 ± 0.1	1.39 ± 0.096
COc1c(C)c(C(=O)c2ccc(N)c(C(=O)O)c2)n2ccccc12	1.19 ± 0.076	1.26 ± 0.036	1.32 ± 0.062
C[C@@H]1COCCN1c1cc(C2(S(C)(=O)=O)CC2)nc(-c2cccc3[nH]ccc23)n1	1.19 ± 0.055	1.244 ± 0.0093	1.34 ± 0.052

Reference: the supplement of paper PMC7393113
